Among the data in PubChem BioAssay are inhibition values, retold here.

Values without a mark were called inactive. Activity calls are given as the source filed them.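 Rule for the calls, unless noted: active = mean inhibition above 46.68%, the untreated control wells mean plus 3 SD; inactive = the rest.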

What is called inhibition is the drop in the measured response relative to a control, in per cent.

The target in experiment [1] is Nuclear receptor coactivator 3 (Homo sapiens) (UniProt Q9Y6Q9). As to the kind of experiment: NCOA3 GAL4-fusion reporter inhibition – cell-based, luminescence, quadruplicate, confirmation (AID 588792;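 active = mean inhibition over 43.08%, the solvent-only control mean plus 3 SD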;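 note: 0% = DMSO treated cells and 100% = gossypol at 36 µM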). The following applies: HEK293 GAL4-SRC3 luciferase reporter, at 3.6 µM, hits give high values. A general note: A reporter such as luciferase makes a cellular process visible.

The test system of experiment [2] is transactivating tegument protein VP16 (Human herpesvirus 1), Gal4-VP16 luciferase reporter. Nature of the experiment: repression of VP16-driven luciferase reporter – cell-based, luminescence, high throughput, counter-screen for SRC3 inhibitor project (AID 588794; in the data active = inhibition above about 30%). The following applies: mammalian cells, at 3.6 µM, hits give high values.
Experiment [3] has as its target Nuclear receptor coactivator 1 (Homo sapiens) (UniProt Q15788). As to the kind of experiment: NCOA1 GAL4-fusion reporter inhibition – cell-based, luminescence, quadruplicate, confirmation (AID 588820).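 Note: 0% = DMSO wells and 100% = gossypol 36 µM treated wells.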 Particulars: HEK293 GAL4-SRC1 luciferase reporter, at 3.6 µM, hits give high values.
A short description of experiment [4]: repression of VP16-driven luciferase reporter – cell-based, luminescence, high throughput, counter-screen for SRC1 inhibitor project (AID 588824; in the data active = inhibition above about 25%). Particulars: cell-based VP16 transactivation luciferase luminescence; at 3.6 µM; hits give high values.
Experiment [5] in a line: StAR promoter reporter inhibitors, counter-screen for LRH-1 inverse agonist project, cell-based, luminescence, high throughput (AID 651611; in the data active = inhibition above about 28%). The following applies: StAR promoter luciferase reporter counterscreen, at 3.6 µM, hits give high values. For orientation: A counterscreen serves to expose hits that act by an unwanted route or on another target.
The target in experiment [6] is Nuclear receptor subfamily 5 group A member 2 (Homo sapiens) (UniProt O00482). As to the kind of experiment: NR5A2 activity suppression in reporter cells – cell-based, luminescence, confirmation (AID 651613; in the data active = inhibition above about 42%;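 note: HEK293T cells co-transfected with LRH-1 and StAR promoter luciferase reporter; 0% = vehicle wells and 100% = parental cells lacking receptor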). Particulars: cell-based LRH-1 luciferase reporter, inverse agonism; at 3.6 µM; hits give high values.
Experiment [7] deals with Steroidogenic factor 1 (Homo sapiens) (UniProt Q13285). As to the kind of experiment: inverse agonism at SF1 nuclear receptor – cell-based, luminescence, high throughput, counter-screen for LRH-1 inverse agonist project (AID 651614; in the data active = inhibition above about 44%;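 note: cells cotransfected with StAR promoter reporter and SF1 expression vector; 0% = vehicle on cells with receptor and 100% = vehicle on cells lacking receptor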). Particulars: cell-based SF1 luciferase reporter, at 3.6 µM, hits give high values.
A short description of experiment [8]: compounds suppressing VP16-driven luciferase signal – cell-based, luminescence, high throughput, counter-screen for LRH-1 inverse agonist project (AID 651615; in the data active = inhibition above about 33%). Particulars: Gal4-VP16 luciferase reporter cells, at 3.6 µM, hits give high values.

Sequence of Nuclear receptor coactivator 1 (Homo sapiens) (Q15788 whole entry, looked up, the tested form may be a part): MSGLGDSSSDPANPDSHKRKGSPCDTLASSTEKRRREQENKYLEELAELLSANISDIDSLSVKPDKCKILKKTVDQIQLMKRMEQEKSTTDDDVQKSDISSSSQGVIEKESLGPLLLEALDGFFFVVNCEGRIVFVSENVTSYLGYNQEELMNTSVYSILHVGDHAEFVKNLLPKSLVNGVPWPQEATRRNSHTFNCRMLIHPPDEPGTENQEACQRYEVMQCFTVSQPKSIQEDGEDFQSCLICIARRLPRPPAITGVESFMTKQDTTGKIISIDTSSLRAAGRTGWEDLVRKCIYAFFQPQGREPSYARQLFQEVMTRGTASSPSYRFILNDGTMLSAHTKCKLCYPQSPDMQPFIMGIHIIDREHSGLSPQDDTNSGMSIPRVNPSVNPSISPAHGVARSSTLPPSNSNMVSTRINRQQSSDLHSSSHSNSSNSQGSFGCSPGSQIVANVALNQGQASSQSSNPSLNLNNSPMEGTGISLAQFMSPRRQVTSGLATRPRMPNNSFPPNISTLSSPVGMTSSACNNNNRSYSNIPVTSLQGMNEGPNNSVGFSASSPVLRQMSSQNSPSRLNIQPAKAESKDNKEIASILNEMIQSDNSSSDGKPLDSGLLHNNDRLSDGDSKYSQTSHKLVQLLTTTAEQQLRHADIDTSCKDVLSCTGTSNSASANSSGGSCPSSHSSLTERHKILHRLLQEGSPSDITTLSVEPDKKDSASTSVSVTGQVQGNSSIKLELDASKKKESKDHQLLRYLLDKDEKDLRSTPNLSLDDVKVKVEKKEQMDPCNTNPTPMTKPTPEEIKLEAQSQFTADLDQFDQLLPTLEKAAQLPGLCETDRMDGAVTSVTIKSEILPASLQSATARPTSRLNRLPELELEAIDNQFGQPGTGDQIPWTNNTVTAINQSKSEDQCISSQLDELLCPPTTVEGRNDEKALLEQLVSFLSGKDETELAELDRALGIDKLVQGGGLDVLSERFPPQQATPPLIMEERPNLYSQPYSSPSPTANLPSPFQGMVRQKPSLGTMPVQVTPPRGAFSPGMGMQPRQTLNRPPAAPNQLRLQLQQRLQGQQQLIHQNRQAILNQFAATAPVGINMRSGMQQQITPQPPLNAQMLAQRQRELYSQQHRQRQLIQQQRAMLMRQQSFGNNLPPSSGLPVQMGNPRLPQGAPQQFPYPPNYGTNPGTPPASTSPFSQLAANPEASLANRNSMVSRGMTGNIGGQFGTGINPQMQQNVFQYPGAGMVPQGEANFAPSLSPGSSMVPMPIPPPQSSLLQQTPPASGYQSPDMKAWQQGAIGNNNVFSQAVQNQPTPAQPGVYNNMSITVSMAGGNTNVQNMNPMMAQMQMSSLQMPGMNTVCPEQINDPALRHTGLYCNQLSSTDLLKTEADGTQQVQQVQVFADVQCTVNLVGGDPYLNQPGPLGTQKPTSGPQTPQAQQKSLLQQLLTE
Sequence of Nuclear receptor coactivator 3 (Homo sapiens) (Q9Y6Q9 whole entry, looked up, the tested form may be a part): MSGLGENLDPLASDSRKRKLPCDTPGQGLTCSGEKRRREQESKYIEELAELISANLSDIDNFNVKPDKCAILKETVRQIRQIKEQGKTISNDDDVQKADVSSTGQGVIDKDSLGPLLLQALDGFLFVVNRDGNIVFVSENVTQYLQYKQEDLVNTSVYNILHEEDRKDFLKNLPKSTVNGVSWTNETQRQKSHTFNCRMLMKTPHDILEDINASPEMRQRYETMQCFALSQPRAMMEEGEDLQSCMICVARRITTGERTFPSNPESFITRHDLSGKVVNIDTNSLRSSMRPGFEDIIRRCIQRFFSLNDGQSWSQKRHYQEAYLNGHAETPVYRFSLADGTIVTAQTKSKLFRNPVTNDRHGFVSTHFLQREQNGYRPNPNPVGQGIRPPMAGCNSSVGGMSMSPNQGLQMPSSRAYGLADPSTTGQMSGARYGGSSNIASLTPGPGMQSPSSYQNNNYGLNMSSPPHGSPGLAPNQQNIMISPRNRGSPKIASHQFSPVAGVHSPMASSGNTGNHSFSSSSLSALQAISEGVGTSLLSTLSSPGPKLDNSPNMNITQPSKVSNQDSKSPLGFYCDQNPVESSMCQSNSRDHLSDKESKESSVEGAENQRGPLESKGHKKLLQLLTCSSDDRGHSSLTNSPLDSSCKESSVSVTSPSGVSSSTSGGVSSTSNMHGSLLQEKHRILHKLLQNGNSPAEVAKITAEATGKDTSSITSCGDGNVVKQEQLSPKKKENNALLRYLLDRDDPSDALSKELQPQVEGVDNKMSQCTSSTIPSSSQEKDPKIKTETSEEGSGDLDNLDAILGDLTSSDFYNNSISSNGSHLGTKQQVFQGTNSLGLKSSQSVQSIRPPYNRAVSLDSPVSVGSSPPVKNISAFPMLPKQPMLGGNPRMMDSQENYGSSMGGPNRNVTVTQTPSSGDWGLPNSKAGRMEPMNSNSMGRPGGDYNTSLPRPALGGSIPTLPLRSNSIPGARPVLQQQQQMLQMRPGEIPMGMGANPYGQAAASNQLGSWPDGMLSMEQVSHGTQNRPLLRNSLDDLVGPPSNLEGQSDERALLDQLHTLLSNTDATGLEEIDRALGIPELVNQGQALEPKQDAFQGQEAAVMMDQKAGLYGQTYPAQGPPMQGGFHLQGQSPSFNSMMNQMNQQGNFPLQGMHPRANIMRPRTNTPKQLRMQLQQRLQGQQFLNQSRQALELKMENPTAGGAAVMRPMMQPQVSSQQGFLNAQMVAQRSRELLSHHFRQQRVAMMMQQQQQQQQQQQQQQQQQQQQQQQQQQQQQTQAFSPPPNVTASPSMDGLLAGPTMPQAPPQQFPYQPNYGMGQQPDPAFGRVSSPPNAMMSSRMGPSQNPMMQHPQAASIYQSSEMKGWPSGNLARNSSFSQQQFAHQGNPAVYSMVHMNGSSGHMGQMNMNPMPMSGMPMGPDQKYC
Sequence of Steroidogenic factor 1 (Homo sapiens) (Q13285 whole entry, looked up, the tested form may be a part): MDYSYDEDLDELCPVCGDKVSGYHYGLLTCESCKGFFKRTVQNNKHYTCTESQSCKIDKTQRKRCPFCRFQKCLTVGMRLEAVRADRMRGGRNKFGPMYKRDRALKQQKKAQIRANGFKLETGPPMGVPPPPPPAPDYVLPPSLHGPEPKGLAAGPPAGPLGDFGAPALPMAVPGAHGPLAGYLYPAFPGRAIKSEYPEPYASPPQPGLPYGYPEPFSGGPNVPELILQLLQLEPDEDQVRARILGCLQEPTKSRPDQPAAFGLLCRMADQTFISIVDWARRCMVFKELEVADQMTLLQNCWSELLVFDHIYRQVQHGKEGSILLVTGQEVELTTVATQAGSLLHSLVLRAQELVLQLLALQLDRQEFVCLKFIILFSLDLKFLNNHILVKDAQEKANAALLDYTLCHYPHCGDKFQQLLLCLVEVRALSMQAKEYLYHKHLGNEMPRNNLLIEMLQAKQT
Sequence of Nuclear receptor subfamily 5 group A member 2 (Homo sapiens) (O00482 whole entry, looked up): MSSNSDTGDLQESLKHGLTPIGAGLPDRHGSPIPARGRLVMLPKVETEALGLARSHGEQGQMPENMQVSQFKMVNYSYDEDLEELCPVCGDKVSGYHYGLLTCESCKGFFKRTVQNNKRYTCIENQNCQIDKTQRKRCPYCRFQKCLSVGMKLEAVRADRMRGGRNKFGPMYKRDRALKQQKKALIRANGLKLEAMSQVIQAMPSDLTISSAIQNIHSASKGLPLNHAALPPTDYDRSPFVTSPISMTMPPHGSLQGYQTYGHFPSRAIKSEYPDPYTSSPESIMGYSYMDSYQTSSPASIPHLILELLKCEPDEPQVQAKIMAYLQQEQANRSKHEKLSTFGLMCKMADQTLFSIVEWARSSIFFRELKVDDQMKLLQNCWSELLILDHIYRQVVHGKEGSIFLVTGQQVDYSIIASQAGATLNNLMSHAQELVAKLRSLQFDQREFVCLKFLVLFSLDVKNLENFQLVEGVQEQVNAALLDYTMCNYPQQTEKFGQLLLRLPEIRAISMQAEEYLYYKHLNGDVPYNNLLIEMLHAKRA

`CC1(C)CC(N2CCN(Cc3ccccc3)CC2)=CC(=[N+]2CCCCC2)C1`: the inhibition in experiment [1] was 30.2%; in experiment [2], 50.7% (active); in experiment [3], -6.45%; in experiment [4], 40.7% (active); in experiment [5], 59.8% (active); in experiment [6], 88.3% (active). The inhibition in experiment [7] was 86.3% (active); in experiment [8] it was 74% (active).

As to `Nc1nc(N)c2c(ccc3c2ccn3Cc2cccc([N+](=O)[O-])c2)n1`, the inhibition in experiment [1] was 76.1% (active); in experiment [2], 42.6% (active); in experiment [3], 71.1% (active); in experiment [4] it was 40.8% (active); in experiment [5], 72.6% (active); in experiment [6] it was 65.6% (active). Also, the inhibition was 67.4% (active) in experiment [7] and 43.3% (active) in experiment [8].

On to `CN(C)c1ccc(C=c2c3ccccc3n3c2cc(-c2ccccc2)[n+]3C)cc1`, for which the inhibition in experiment [1] was 65.7% (active); in experiment [2] it was 84.2% (active); in experiment [3] it was 56.7% (active); in experiment [4] it was 88.2% (active); in experiment [5], 74% (active); in experiment [6] it was 109% (active). In addition, the inhibition in experiment [7] was 94.8% (active); in experiment [8], 93.5% (active).

Turning to `CC(NNC(=S)N1CCN(c2ccccn2)CC1)c1nccc2ccccc12` (centres undefined), the inhibition is 61.5% (active) in experiment [1]; 54.2% (active) in experiment [2]; 55.6% (active) in experiment [3]; 59.5% (active) in experiment [4]; 80.9% (active) in experiment [5]; 97.1% (active) in experiment [6]. Further, the inhibition in experiment [7] is 89.3% (active); in experiment [8], 61% (active).

On to `Cc1cccn2c(=O)c3cc(C(=O)NCCN4CCOCC4)c(=N)n(Cc4ccc(F)cc4)c3nc12`, for which the inhibition in experiment [1] was 36.9%; in experiment [2], 41.6% (active); in experiment [3] it was 44.4%; in experiment [4] it was 28.3% (active); in experiment [5] it was 45.4% (active); in experiment [6], 73.9% (active). In addition, the values for the inhibition in experiment [7] and in experiment [8] were 61.6% (active) and 60.1% (active), respectively.

Consider `Cc1cccc(C(=O)Nc2sc3c(c2C(=O)O)CCCC3)c1`, for which the inhibition in experiment [1] is 37.5%; in experiment [2] it was 59.1% (active); in experiment [3] it was 25.5%; in experiment [4], 58.2% (active); in experiment [5] it was 53.6% (active); in experiment [6] it was 85.8% (active). Moreover, the figures for the inhibition in experiment [7] and in experiment [8] were 82.3% (active) and 68.9% (active), respectively.

Take `Cc1cc(/C=C2\Sc3ccccc3N2C)cc(C)[n+]1CC1CCCO1` (centres undefined): the inhibition was 37.1% in experiment [1]; 77.1% (active) in experiment [2]; 34% in experiment [3]; 75.3% (active) in experiment [4]; 77.8% (active) in experiment [5]; 99.3% (active) in experiment [6]. The inhibition was 90.5% (active) in experiment [7] and 89% (active) in experiment [8].

As for `Cc1ccc(O)c(N=Nc2nccs2)c1`, the inhibition is 65.3% (active) in experiment [1]; 57% (active) in experiment [2]; 36% in experiment [3]; 55.5% (active) in experiment [4]; 79.3% (active) in experiment [5]; 97.6% (active) in experiment [6]. The inhibition was 78.5% (active) in experiment [7] and 62.3% (active) in experiment [8].

`O=C(c1ccccc1)c1nn(-c2ccc(Cl)cc2)c(=O)cc1C(F)(F)F`: the inhibition in experiment [1] is 65.3% (active); in experiment [2], 62.6% (active); in experiment [3], 21.8%; in experiment [4], 51.2% (active); in experiment [5] it was 73.3% (active); in experiment [6], 72.6% (active). Moreover, the inhibition in experiment [7] was 70% (active); in experiment [8] it was 74.8% (active).

As for `CC1(C)CC(N2CCCCC2)=CC(=[N+]2CCCCC2)C1`, the inhibition in experiment [1] is 21.5%; in experiment [2], 44.1% (active); in experiment [3] it was 14.8%; in experiment [4], 39.7% (active); in experiment [5] it was 30.1% (active); in experiment [6] it was 80% (active). Further, the inhibition was 69.1% (active) in experiment [7] and 67.3% (active) in experiment [8].

For `O=C(O)CSCC(=O)Nc1ccc(C2CCCCC2)cc1`, the inhibition in experiment [1] is 72% (active); in experiment [2] it was 62.4% (active); in experiment [3], 64.2% (active); in experiment [4], 63.7% (active); in experiment [5] it was 71.4% (active); in experiment [6] it was 78.8% (active). The inhibition in experiment [7] is 64.5% (active); in experiment [8] it was 63.6% (active).

For the molecule `CC1(C)CC(N2CCCC2)=CC(=[N+]2CCCCCC2)C1`, the inhibition in experiment [1] was 23%; in experiment [2], 49.5% (active); in experiment [3], -16.2%; in experiment [4], 52.1% (active); in experiment [5], 0.24%; in experiment [6] it was 95% (active). In addition, the inhibition in experiment [7] was 61.3% (active); in experiment [8] it was 60.9% (active).

`O=C(NC(NC(=S)N1CCOCC1)C(Cl)(Cl)Cl)c1ccc(Cl)cc1` (centres undefined): the inhibition is 30.4% in experiment [1]; 18.7% in experiment [2]; 23% in experiment [3]; 15% in experiment [4]; 47.4% (active) in experiment [5]; 53.2% (active) in experiment [6]. In addition, the figures for the inhibition in experiment [7] and in experiment [8] were 50.2% (active) and 20.3%, respectively.

For the molecule `NC(=Nc1nc(-c2ccccn2)cc2ccccc12)c1ccccn1`, the inhibition was 79% (active) in experiment [1]; 47.7% (active) in experiment [2]; 65.6% (active) in experiment [3]; 28.4% (active) in experiment [4]; 91.8% (active) in experiment [5]; 107% (active) in experiment [6]. Further, the results for the inhibition in experiment [7] and in experiment [8] were 88.8% (active) and 59.3% (active), respectively.

With `CCCCCCCCCCn1c2c(c(=N)c3c1CCC3)CCC2`, the inhibition is 85.2% (active) in experiment [1]; 89.5% (active) in experiment [2]; 57.1% (active) in experiment [3]; 89.7% (active) in experiment [4]; 82.1% (active) in experiment [5]; 108% (active) in experiment [6]. Moreover, the inhibition in experiment [7] is 94.5% (active); in experiment [8], 95.2% (active).

With `CCC1(O)C(=O)OCc2c1cc1n(c2=O)Cc2cc3c(N)cccc3nc2-1` (centres undefined), the inhibition in experiment [1] was 89.6% (active); in experiment [2], 77.9% (active); in experiment [3], 54.4% (active); in experiment [4], 71.3% (active); in experiment [5] it was 83.6% (active); in experiment [6] it was 104% (active). Besides, the inhibition in experiment [7] was 92.1% (active); in experiment [8] it was 79.6% (active).

In the case of `N=c1c2c(n(Cc3ccc(Cl)c(Cl)c3)c3c1CCC3)CCCC2`, the inhibition was 44.7% (active) in experiment [1]; 74.8% (active) in experiment [2]; 62.8% (active) in experiment [3]; 74.8% (active) in experiment [4]; 61.2% (active) in experiment [5]; 109% (active) in experiment [6]. Besides, the figures for the inhibition in experiment [7] and in experiment [8] were 84.6% (active) and 90.7% (active), respectively.

Take `CC1CCc2nc(NC(=O)CSc3nc4ccccc4o3)sc2C1` (centres undefined): the inhibition in experiment [1] is 14.2%; in experiment [2], 15.8%; in experiment [3], -11.1%; in experiment [4], -33.6%; in experiment [5] it was 5.74%; in experiment [6] it was -27.5%. The inhibition was 7.34% in experiment [7] and -33.5% in experiment [8].
